Screening results deposited in PubChem by National Center for Advancing Translational Sciences (NCATS).
Compounds with a hit are over-represented: about 0.45% of the library has one in this group of screens.
FMDV antiviral = FMDV antiviral activity by firefly signal; FMDV antiviral cell assay, firefly luciferase signal; Potency, µM (series often up to 57.5 µM), without a hit: at the highest dose activity change, negative = inhibition, usual class: inhibitors; 0.23% of 120,000 active; AID 1745856; note: nearly all actives have a fitted effect of over 60% in size
FMDV Renilla = antivirals against foot and mouth disease virus replicon | FMDV replicon cells, Renilla luciferase signal | Potency, µM (titrated, usually from 57.5 µM), inactives show at the highest dose activity change, negative = inhibition, actives largely listed as inhibitors | 0.32% of 120,000 active | AID 1745857; note: nearly all actives have a fitted effect of over 55% in size
An asterisk follows results filed as active; ? = inconclusive; ! = not active in a repeat; [ ] = another dose, or the depositor's remark. Calls come from the whole dose curve. % is set by controls: 0 for no effect and ±100 for the full control effect; potency is the fitted concentration of half-maximal effect.

SMILES	FMDV antiviral	FMDV Renilla
CCN(CC)S(=O)(=O)NCc1ccnc(N2CCN(c3ccc(F)cc3)CC2)c1	?	10µM*
COC(=O)c1ccc(NS(=O)(=O)c2ccc(-n3cccn3)cc2)cc1	5%	46%
CCN(CC)C(=S)Sc1ccc([N+](=O)[O-])cc1	2µM*	-5%
N#Cc1ccc(F)c(CSc2nnc(NCc3ccccc3)s2)c1	13%	23%
Cc1ccc(CCNc2ncnc3onc(C)c23)cc1	1.8µM*	1.6µM*
Cc1cc(C)cc(Nc2cc(C(=O)NCCCN(C)C3CCCCC3)c3ccccc3n2)c1	-15%	-5%
CCOc1ccc(-c2cc(C(=O)O)c3ccccc3n2)cc1OCC	-10%	20µM*
CCC(CC)C(=O)Nc1nnc(SCc2cc(=O)c3ccccc3[nH]2)s1	13µM*	8.9µM*
Cc1cc(C)cc(NC(=O)Cn2c(=O)oc3cc(S(=O)(=O)N4CCCC4)ccc32)c1	0%	-1%
Cc1nc(N2CCCC2)ncc1C(=O)NCc1ccc(F)cc1	7%	10%
COc1ccc(CNC(=O)c2nccnc2N)cc1	28%	-19%
CN(Cc1ccccc1)C1CCN(Cc2ccc(F)cc2)CC1	-5%	-2%
Cc1cccc(-c2noc(-c3ccc(N4CCOCC4)c([N+](=O)[O-])c3)n2)c1	-23%	2%
COc1ccc2c(c1)c(C(C)=O)c(C)n2CCc1ccc(OC)c(OC)c1	-3%	-6%
CCOc1ccc2c(=O)c(-c3ccc(OC)c(OC)c3)c(C)oc2c1	-20%	-29%
COc1cc(-c2nc(-c3ccc(Br)cc3)no2)cc(OC)c1OC	0.4µM*	-8%
CCCOc1ccc(C(=O)C(CCC(CNC(C)(C)C)C(=O)c2ccc(OCCC)cc2)CNC(C)(C)C)cc1 (stereo not drawn)	?	28µM*
O=C(Cc1cccc(F)c1)NCc1ccnc(OCc2ccccc2)c1	39%	6%
Cc1ccc(Oc2nc(-c3ccncc3)nc3ccccc23)cc1	25%	16%
OCCCCCCCCCCCCCCCO	-6%	-12%
C=CCn1cc(C=O)c2ccccc21	13%	-3%
Cn1nc(CC(=O)Nc2ccc(O)cc2)c2ccccc2c1=O	?	-24%
CCOc1ccc(C=O)c2ccccc12	10µM*	4.5µM*
CCOc1ccccc1Oc1ccc(CNC(=O)Nc2cccnc2)cn1	14%	-16%
O=C(NNC(=S)Nc1ccc(F)cc1)Nc1ccccc1	10%	?
SMILES	FMDV antiviral	FMDV Renilla
Cc1csc2nc(-c3cccc(NC(=O)c4cccc(F)c4)c3)cn12	-4%	13µM*
Cc1ccc(CN(C)Cc2cc(=O)oc3ccc(C)cc23)cc1	7%	0%
COC(=O)Cn1c(=O)c2c3c(sc2n(Cc2ccc(F)cc2)c1=O)COC(C)(C)C3	-2%	7%
Cc1cc(C)cc(Nc2cc(C)nc3nncn23)c1	36%	33%
Cc1ccc(-c2cc(C(=O)O)c3cccc(Cl)c3n2)cc1	33%	-9%
Cc1onc(-c2ccccc2Cl)c1C(=O)Oc1ccccc1F	-19%	37%
CC(C)=CC(=O)Nc1ccc(OC2CCCC2)cc1	0%	10%
COc1cccc(Nc2c(-c3cccc(O)c3)nc3cccc(C)n23)c1	38%	38%
CS(=O)(=O)N1CCc2cc(C(=O)Nc3ccc(C(F)(F)F)cc3)ccc21	?	32µM*
OC1(c2ccc(Cl)c(C(F)(F)F)c2)CCN(CCCC(c2ccc(F)cc2)c2ccc(F)cc2)CC1	-13%[11.5 µM]	22µM*
Cn1c(=O)c2c(ncn2Cc2cccc3ccccc23)n(C)c1=O	?	5.6µM*
Clc1cc2[nH]c3c(c2cc1Cl)CCCC3	0%	-20%
C=CCNc1nc2c(c(=O)n(C)c(=O)n2C)n1CC	-7%	-8%
O=C(CCc1ccco1)OCC(=O)c1ccc2c(c1)OCO2	0%	18%
c1coc(CNCCCN2CCCCC2)c1	-10%	-2%
COc1ccc(CCNC(=O)c2c(O)nc3c(C)cccn3c2=O)cc1OC	-18%	-13%
Cc1cc2c(cc1C)N(Cc1ccc(Cl)cc1)C1=NCCCN12	20µM*	?
O=C(CN1C(=O)c2ccccc2S1(=O)=O)c1ccc(-c2ccc(Br)cc2)cc1	33%	-10%
Cc1csc(NC(=O)c2ccc(Oc3ccc(Br)cc3)nc2)n1	?	13µM*
CC(NC(=O)C1CCCCC1)C1CCCO1 (stereo not drawn)	-4%	5%
CCn1c2c(c(=O)n3ncc(C(=O)N4CCN(c5ccc(C(C)=O)cc5)CC4)c13)CN(Cc1ccc(OC)cc1)CC2	?	22µM*
CNc1nc2c(c(=O)n(C)c(=O)n2C)n1CC(O)COc1ccc(C)cc1 (stereo not drawn)	?	11µM*
CC1(C)CCCC(C)(C#CCN2CCN(C(c3ccccc3)c3ccccc3)CC2)O1 (stereo not drawn)	20%	11%
Nc1nccnc1C(=O)NCc1ccc(N2CCCCC2)nc1	?	5.6µM*
COc1ccc(-c2nc(SCc3cc(=O)c4cccc(Cl)c4[nH]3)n[nH]2)cc1	?	11µM*
SMILES	FMDV antiviral	FMDV Renilla
COc1ccc(OCCn2cc(C(C)=O)c3ccccc32)cc1	25µM*	?
CCOc1ccc(Cn2cnc3c2c(=O)n(C)c(=O)n3C)cc1OCC	13µM*	11µM*
CC(NC(=O)c1ccc2c(c1)NC(=O)CS2)c1ccc2c(c1)OCO2 (stereo not drawn)	16%	59%
N#CCOc1ccc(COc2cccc(C#N)c2)cc1	111%	8%
C=C(C)C[C@@H]1Cc2c(Br)cccc2[C@@H](CC(=C)C)N1	-4%	11%
COc1ccc(-c2nc(SCc3cc(=O)c4cc(C)ccc4[nH]3)n[nH]2)cc1	-16%	?
C=CCOc1ccc(/C=C(\C)[N+](=O)[O-])cc1OC	?	32µM*
C=CCNc1nc2c(c(=O)n(C)c(=O)n2C)n1Cc1ccccc1Cl	-14%	-19%
Cc1ccccc1NC(=O)Cn1nnc(C(=O)NCc2cccs2)c1N	100%	56%
COc1ccccc1CC(=O)N1CCN(c2nc(-c3ccc(Cl)cc3)no2)CC1	?	7.1µM*
Cc1ccc(CCNC(=O)CN2C(=O)CN(C(=O)NCc3ccccc3)c3ccccc32)cc1	10%	16%
Clc1ccc(SCc2nc(NC3CCCc4ccccc43)c3c4c(sc3n2)CCC4)cc1 (stereo not drawn)	12%	-8%[1.06 µM]
COc1ccc(-c2c(C)oc3cc(OCC(=O)OC(C)(C)C)ccc3c2=O)cc1OC	28µM*	?
Cc1cccc(-c2cc(C(=O)O)c3cc(C)ccc3n2)c1	57%	?
CCOc1ccc2ccccc2c1C=O	18%	-4%
Cc1ccc(NC(=O)C2=CCN(Cc3ccccc3F)CC2)cc1	80%	2%
CC(C)CNC(=O)CSc1ncc(-c2ccc(F)cc2)o1	0%	5%
COc1ccc(F)cc1C(=O)/C=C/c1ccc(C#N)cc1	0%	0%
Cc1cc(C(C#N)c2ccc(Cl)cc2)c(Cl)cc1NC(=O)CCc1ccccc1 (stereo not drawn)	1%	2%
